This is an account of results in PubChem BioAssay AID1671202 (University of Kansas High Throughput Screening Laboratory, 2021).

Structures are written as SMILES. Where “and” joins values, the source holds several entries; their conditions need not be identical. Equal values may be shown once. The campaign covered roughly 190,000 compounds. About 6,900 (3.6%) were called active. Rule as the data show it: active = inhibition above about 50%; inactive = the rest. What follows is part of a selection rich in actives, with near analogues and random picks from the rest. Some structures have more than one record in an assay (separate samples or runs), and their calls can disagree.

The assay deals with Huntingtin (Homo sapiens) (UniProt P42858). In words: mutant huntingtin-calmodulin interaction inhibitors – biochemical, AlphaScreen, primary screen (AID 1671202).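 Also: 0% = both proteins with DMSO and 100% = one protein alone.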 The note with it: AlphaScreen His-mHTT/GST-CaM binding, luminescence; at 15 µM, stronger effect = higher value. (Bead proximity is the source of the signal in Alpha formats.)
Huntingtin (Homo sapiens), sequence (P42858 whole entry, looked up, stated change not applied): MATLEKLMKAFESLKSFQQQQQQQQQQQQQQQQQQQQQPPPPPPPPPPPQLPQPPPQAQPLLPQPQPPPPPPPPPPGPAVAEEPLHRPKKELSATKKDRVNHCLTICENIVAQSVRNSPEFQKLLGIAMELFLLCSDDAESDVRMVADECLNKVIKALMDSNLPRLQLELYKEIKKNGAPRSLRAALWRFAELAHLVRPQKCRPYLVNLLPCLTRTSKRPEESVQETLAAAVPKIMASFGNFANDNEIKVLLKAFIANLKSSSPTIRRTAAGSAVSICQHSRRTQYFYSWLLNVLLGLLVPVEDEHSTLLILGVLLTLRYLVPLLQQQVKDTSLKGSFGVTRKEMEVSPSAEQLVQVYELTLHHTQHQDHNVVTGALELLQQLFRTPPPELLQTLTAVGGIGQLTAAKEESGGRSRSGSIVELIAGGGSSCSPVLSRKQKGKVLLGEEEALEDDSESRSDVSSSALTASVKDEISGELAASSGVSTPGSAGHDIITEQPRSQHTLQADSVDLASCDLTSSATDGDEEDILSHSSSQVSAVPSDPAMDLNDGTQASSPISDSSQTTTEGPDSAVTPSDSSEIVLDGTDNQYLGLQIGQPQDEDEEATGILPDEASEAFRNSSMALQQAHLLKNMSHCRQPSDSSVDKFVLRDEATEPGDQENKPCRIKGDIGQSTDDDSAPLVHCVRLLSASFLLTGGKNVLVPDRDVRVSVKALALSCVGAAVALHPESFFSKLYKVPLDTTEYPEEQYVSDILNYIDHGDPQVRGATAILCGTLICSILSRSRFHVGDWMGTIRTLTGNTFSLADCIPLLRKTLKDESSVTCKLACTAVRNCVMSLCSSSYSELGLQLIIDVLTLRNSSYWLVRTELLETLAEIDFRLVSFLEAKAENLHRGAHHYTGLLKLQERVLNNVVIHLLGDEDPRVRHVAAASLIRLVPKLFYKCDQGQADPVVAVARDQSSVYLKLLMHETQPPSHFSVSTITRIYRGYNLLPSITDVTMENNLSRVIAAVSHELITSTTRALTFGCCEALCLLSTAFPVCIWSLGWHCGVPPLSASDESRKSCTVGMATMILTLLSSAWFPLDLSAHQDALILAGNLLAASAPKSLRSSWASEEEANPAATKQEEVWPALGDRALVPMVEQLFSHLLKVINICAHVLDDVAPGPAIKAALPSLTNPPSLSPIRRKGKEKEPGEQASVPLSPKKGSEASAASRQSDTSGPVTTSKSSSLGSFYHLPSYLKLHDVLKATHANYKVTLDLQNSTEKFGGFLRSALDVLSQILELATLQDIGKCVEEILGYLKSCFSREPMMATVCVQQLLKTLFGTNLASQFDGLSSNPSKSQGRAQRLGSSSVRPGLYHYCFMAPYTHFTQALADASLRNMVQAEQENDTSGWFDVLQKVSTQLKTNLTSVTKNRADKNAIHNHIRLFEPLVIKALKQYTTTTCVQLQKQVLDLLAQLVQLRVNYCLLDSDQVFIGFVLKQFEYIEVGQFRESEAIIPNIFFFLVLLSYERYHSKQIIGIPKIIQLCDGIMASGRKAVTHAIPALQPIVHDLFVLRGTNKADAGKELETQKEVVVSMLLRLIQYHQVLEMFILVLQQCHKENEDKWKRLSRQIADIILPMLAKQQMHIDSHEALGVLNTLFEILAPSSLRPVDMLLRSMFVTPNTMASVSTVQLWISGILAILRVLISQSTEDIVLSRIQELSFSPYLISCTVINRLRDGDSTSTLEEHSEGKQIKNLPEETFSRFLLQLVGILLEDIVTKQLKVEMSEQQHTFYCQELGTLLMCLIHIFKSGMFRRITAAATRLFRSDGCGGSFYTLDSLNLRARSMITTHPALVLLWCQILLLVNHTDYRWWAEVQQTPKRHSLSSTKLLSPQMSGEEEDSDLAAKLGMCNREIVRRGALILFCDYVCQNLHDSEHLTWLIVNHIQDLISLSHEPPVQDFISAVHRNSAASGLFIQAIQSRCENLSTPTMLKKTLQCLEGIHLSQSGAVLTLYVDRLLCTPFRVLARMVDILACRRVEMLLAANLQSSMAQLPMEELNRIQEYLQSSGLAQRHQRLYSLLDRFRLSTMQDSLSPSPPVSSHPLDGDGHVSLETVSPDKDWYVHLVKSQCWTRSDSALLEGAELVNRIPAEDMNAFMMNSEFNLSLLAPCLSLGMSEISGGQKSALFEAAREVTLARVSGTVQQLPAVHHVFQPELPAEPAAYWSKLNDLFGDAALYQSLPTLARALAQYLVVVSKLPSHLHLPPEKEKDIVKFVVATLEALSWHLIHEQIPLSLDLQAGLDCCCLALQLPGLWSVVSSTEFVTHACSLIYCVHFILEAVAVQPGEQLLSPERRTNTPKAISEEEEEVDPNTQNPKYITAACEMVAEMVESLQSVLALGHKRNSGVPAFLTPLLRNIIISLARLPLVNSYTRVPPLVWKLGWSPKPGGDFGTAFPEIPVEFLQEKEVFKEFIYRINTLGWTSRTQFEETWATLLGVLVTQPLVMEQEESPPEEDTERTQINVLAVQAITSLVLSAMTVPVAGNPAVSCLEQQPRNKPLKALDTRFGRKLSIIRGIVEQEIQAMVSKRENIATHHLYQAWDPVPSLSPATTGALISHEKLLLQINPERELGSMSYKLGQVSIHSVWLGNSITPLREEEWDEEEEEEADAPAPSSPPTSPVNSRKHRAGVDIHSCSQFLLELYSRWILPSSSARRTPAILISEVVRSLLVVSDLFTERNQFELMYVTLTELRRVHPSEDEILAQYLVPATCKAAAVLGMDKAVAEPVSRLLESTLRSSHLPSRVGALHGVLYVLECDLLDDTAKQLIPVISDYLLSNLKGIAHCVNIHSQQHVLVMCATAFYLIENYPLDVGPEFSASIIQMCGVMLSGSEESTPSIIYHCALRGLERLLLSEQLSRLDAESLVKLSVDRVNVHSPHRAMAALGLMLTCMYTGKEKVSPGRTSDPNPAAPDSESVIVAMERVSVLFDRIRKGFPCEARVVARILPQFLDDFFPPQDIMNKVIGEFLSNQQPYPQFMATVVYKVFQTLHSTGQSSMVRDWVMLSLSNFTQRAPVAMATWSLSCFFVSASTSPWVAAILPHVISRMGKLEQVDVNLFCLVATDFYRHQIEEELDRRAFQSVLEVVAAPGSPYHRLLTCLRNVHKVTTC
Turning to `Cc1cc(S(=O)(=O)NCc2cccnc2)c(Cl)cc1Cl`, the inhibition was -3.6% (inactive).

In the case of `CC1(C)CC(=O)C2=C(C1)c1c(ccc3ncccc13)NC2c1ccc(O)cc1` (configuration not stated), the inhibition is 2% (inactive). Next, `Cc1ccc2c(c1)OCC(=O)N2Cc1nc(-c2ccc(C)c(C)c2)no1`: -15.9% (inactive). Next, `COCCCNC(=O)C1(C)CCC(=O)N1Cc1ccc(C)cc1` (configuration not stated): 3.12% (inactive); `CC1(C)CC(=O)C2=C(C1)Nc1ccc3ncccc3c1C2c1ccccc1C(F)(F)F` (configuration not stated): 4% (inactive). For the compound `CCCC(=O)NC(c1ccccc1OC)c1cc([N+](=O)[O-])c2cccnc2c1O` (configuration not stated), the inhibition was 100% (active). `O=C(c1cccc(Cl)c1)N1CCN(Cc2ccccc2)CC1`: the inhibition is 4.6% (inactive). For the compound `CC1=Nc2c(ccc3cccnc23)C1(C)C`, the inhibition was 66.6% (active) and 14.1% (inactive). With `COC(C(=O)Nc1ccc(C(C)=O)cc1)c1ccccc1` (configuration not stated), the inhibition is -1.7% (inactive). Consider `COc1ccc(NC(=O)c2cc(S(=O)(=O)NCCc3ccc(Cl)cc3)ccc2F)cc1`, for which the inhibition was 20% (inactive).

Consider `CCN(CC)CCCNc1c(CCC#N)c(C)c(C#N)c2nc3ccccc3n12`, for which the inhibition is 4% (inactive). Next, `O=C(CCS(=O)(=O)c1ccc(Br)s1)Nc1ccc(F)cc1`: -1% (inactive).

In the case of `CCCc1ccc(Oc2cn[nH]c2-c2ccc(OC)cc2O)cc1`, the inhibition was 51% (active).

`COc1ccc(NC(=O)c2ccc(OC)cc2)cc1`: the inhibition is -2% (inactive).

Regarding `Cc1cc(NN)nc(-c2ccccc2O)n1`, the inhibition was 53.5% (active). Next, `Cc1cc(OCC(=O)Nc2ccc(Cl)cn2)ccc1Cl`: -7% (inactive); `O=C(c1ccc2nc3ccc(Cl)cc3c(=O)n2c1)N1CCN(c2cccc(Cl)c2)CC1`: 6% (inactive); `CCC(Sc1nc2n[nH]c(C)c2c(=N)n1-c1ccc(OC)cc1)C(=O)Nc1ccccc1OC` (configuration not stated): 30% (inactive). To `O=C(Nc1cccn2cnnc12)c1ccccn1` belongs 62% (active); to `O=C(NCc1cccnc1)c1cc(-c2ccccn2)nc2ccccc12`, 34% (inactive). As to `CCOc1ccccc1C(=O)Nc1nn(C)c2c1C(c1cccs1)CC(=O)N2` (configuration not stated), the inhibition was 100% (active). For the compound `COc1ccc(C2CC(=O)C3=C(C2)Nc2ncnn2C3c2cccc(OC)c2OC)cc1` (configuration not stated), the inhibition was 10.8% (inactive). For the compound `CC(=O)N1CCc2c(sc(NC(=O)c3cc(C)oc3C)c2C(N)=O)C1`, the inhibition was -3.5% (inactive). Consider `COc1cc(C2NC(C(=O)O)CS2)ccc1O` (configuration not stated), for which the inhibition was -7% (inactive). To `CCOC(=O)Nc1ccc2c(c1)CN(C(=O)c1cccs1)CC2` belongs 2.5% (inactive).

As for `O=C(NCc1ccccc1F)c1cc2n(n1)CCCC2`, the inhibition is -5.1% (inactive). On to `COc1ccc(NC(=O)N2CCC(CCOc3ccccc3)CC2)cc1`, for which the inhibition was 3.99% (inactive). To `COc1cccc2cc(-c3cc(=O)oc4cc5c(cc34)CCCC5)oc12` belongs -2.8% (inactive).

On to `COc1ccc(-c2coc3c(C)c4oc(=O)c5ccccc5c4cc23)cc1F`, for which the inhibition was 2% (inactive). Regarding `COc1ccc([C@@H]2C[C@H](c3ccccc3)Oc3cc(OC)ccc32)cc1`, the inhibition is -9.3% (inactive).

`Cc1cc(C2CCCN2C(=O)c2cc(-c3ccccc3F)no2)no1` (configuration not stated): the inhibition was -0.13% (inactive). To `O=C1C2CC=CCC2C(=O)N1c1ccc(F)c([N+](=O)[O-])c1` (configuration not stated) belongs -1% (inactive); to `O=C(NCCc1ccccc1)c1ccc(I)cc1`, -3% (inactive). As to `COc1ccc2oc(-c3ccc(NC(=O)c4cccc(Br)c4)cc3)nc2c1`, the inhibition was 34% (inactive). To `COc1cccc(C=C2Oc3c(ccc(O)c3CN3CCN(C)CC3)C2=O)c1` belongs 18.1% (inactive); to `COc1ccc(/C=C2\N=C(c3cccc(Br)c3)OC2=O)cc1`, -5% (inactive). To `CCN1/C(=C2\N=C(c3ccccc3)OC2=O)C=Cc2ccccc21` belongs 39% (inactive); to `CN(Cc1cn(Cc2ccc(C(F)(F)F)cc2)nn1)C1CN(Cc2cn(Cc3ccc(C(F)(F)F)cc3)nn2)S(=O)(=O)C1` (configuration not stated), 10.9% (inactive).

For `O=C1OC(c2cccc(F)c2)=N/C1=C\c1ccc(Br)cc1`, the inhibition is -1% (inactive). To `CC(C)CC(=O)N1CCc2ccccc2C1` belongs -9.1% (inactive); to `CC(C)NC(=O)N1CCc2[nH]cnc2C1c1ccccn1` (configuration not stated), 83.5% (active); to `Cc1nnc2ccc(S(=O)(=O)N(Cc3ccccc3)c3ccc(F)cc3)cn12`, -2.4% (inactive). Next, `COc1cc(CNc2ccc(F)cc2)ccc1OCc1ccccc1`: 55.7% (active). Next, `Cc1cc(C)nc(SCC(=O)c2ccc(Cl)cc2)n1`: 1.3% (inactive); `CC(=O)N(C)CC(=O)N1N=C(c2ccccc2Cl)CC1c1ccccc1Cl` (configuration not stated): 56.2% (active).

For `O=C(CNc1ccccc1-c1nc2ccccc2[nH]c1=O)NC1CCCCCCC1`, the inhibition is -7% (inactive). Regarding `CC(=O)Nc1ccc(NC(=O)c2ccc(N(C)C)cc2)cc1`, the inhibition is 5.9% (inactive). With `Cc1ccc(S(=O)(=O)N2CCc3c(c(COc4ccccc4)nn3C)C2)cc1C`, the inhibition was 60.3% (active). Next, `N#CC1=C(N)Oc2ccc3ncccc3c2C1c1ccccc1F` (configuration not stated): 49% (inactive); `COc1ccc2c(c1)C1=NN(C(C)=O)C(c3cccc([N+](=O)[O-])c3)C1CC2` (configuration not stated): 3% (inactive); `COc1cccc(Nc2ncc3c(n2)CCN(Cc2ccc(F)c(F)c2)C3)c1`: 33.9% (inactive). To `N#Cc1cccc(S(=O)(=O)NCCC2CCN(C(=O)c3ccccc3)CC2)c1` belongs 34.6% (inactive); to `COc1ccc(C2=N/C(=C\c3ccc(Cl)cc3)C(=O)O2)cc1OC`, -4% (inactive). Next, `COc1ccc(C(=O)CSc2nc(N)cc(=O)[nH]2)cc1[N+](=O)[O-]`: 3.7% (inactive); `O=C1CC[C@@H]2CC3(C[C@@H]4CCN1[C@H]24)Nc1cc([N+](=O)[O-])ccc1NC3=NC1CCCCC1` (some centres not stated): 57.5% (active); `O=C(Nc1ccc(Cn2cncn2)cc1)c1ccc(Cl)cc1`: 17.8% (inactive).

On to `CCCn1cnnc1C1CCCCN1C(=O)c1ccncc1` (configuration not stated), for which the inhibition was -3.5% (inactive). Consider `COc1cc(C(=O)N2CCCC2)c([N+](=O)[O-])cc1OC`, for which the inhibition is -4.1% (inactive). To `COc1ccc(C(=O)Nc2ccc(-n3nncc3-c3ccccc3)cc2)c(OC)c1` belongs 31% (inactive). Next, `Cc1c(NC(=O)c2c([N+](=O)[O-])cnn2C)c(=O)n(-c2ccccc2)n1C`: -3% (inactive); `COc1ccccc1CC(=O)N1CCCC2(C1)Nc1cccnc1NC2=NC1CCCC1` (configuration not stated): 16.8% (inactive); `CCC(=O)N1CCc2ccccc2C1C(=O)NCc1ccc(OC)cc1` (configuration not stated): 3.87% (inactive).

For the compound `O=C(NCc1ccccn1)C1CC(=O)N(CCc2c[nH]c3ccc(F)cc23)C1` (configuration not stated), the inhibition is 46.9% (inactive). `N#CCn1cccc1-c1nc(-c2ccncc2)no1`: the inhibition was 38.7% (inactive).

On to `O=C(C=Cc1ccco1)NCC1COC2(CCCCC2)O1` (configuration not stated), for which the inhibition was -5.5% (inactive). Next, `Cc1ccccc1OCC(=O)Nc1nnc(C2CC(=O)N(c3ccccc3)C2)o1` (configuration not stated): -0.23% (inactive); `O=C(Nc1ccccc1-c1nc2ccccc2[nH]1)c1ccccc1Br`: 51% (active); `Cn1nccc1C(=O)N1CCCC1c1cccc(F)c1` (configuration not stated): -3.94% (inactive). To `CN1CCCc2cc(C(CNC(=O)C(=O)NC3CCCCC3)N(C)C)ccc21` (configuration not stated) belongs 5.1% (inactive).

On to `COCCCNC(=O)c1c(NC(=O)c2ccccc2Cl)sc2c1CCCC2`, for which the inhibition is -17.4% (inactive). As for `O=C(c1cc(-c2ccccc2)n[nH]1)N1CCN(c2ncccn2)CC1`, the inhibition is -17.7% (inactive). Next, `COc1cc(C(=O)Nc2cccc3nsnc23)cc(OC)c1OC`: -8.5% (inactive); `Cc1cc(Nc2ccccc2)nc(N)n1`: 0.7% (inactive); `O=C(c1ccccc1)N1CCC(CCNS(=O)(=O)c2cccc3nsnc23)CC1`: 50.2% (active). `COc1ccc(NC(=O)CN2C(=O)C(c3ccccc3)=NC23CCCCCC3)cc1OC`: the inhibition is -0.13% (inactive). Next, `COc1ccc(C(=O)COc2ccc3c(c2)OC(=Cc2cc(OC)c(OC)c(OC)c2)C3=O)cc1`: 2.6% (inactive). Next, `O=C(COc1ccc(Br)cc1)Nc1ccc2c(c1)OCO2`: 0.4% (inactive). To `CC(C)c1c(C2CCN(C(=O)c3cccc(F)c3)CC2)noc1N` belongs -1.9% (inactive); to `COc1cc(C(=O)N2CCC(CC(=O)NC3CCCC3)CC2)cc(OC)c1OC`, -1.18% (inactive).

Turning to `O=C(c1cnc(-c2ccccc2)nc1N1CCSCC1)N1CCCCC1`, the inhibition is 18.3% (inactive). On to `CCC(NC(=O)c1ncn[nH]1)c1ccccc1` (configuration not stated), for which the inhibition is 89.5% (active). To `CCn1c(=NC(=O)c2ccc(S(=O)(=O)N(C)C)cc2)sc2cc(F)ccc21` belongs 3% (inactive); to `O=C(Nc1ccc2c(c1)CCC2)C1CC(=O)N(CCc2c[nH]c3ccc(F)cc23)C1` (configuration not stated), 53.7% (active); to `Cc1cc(C(=O)NCc2ccc(C)o2)c2cccc(-c3cccs3)c2n1`, -56.5% (inactive). Next, `Cc1nc(NC(=O)c2ccoc2C)sc1C`: 10% (inactive); `O=C(CCC(=O)N1CC2CCCN2c2ccccc21)NCc1cccc(Br)c1` (configuration not stated): 36.6% (inactive).

Consider `Cc1ccc(NC(=O)NCCC2CCN(S(=O)(=O)c3ccc(F)cc3)CC2)c(C)c1`, for which the inhibition was 42.8% (inactive). For `COc1ccc(OC)c(NC(=O)N2CCc3cn(CC(C)C)c4cccc(c34)C2)c1`, the inhibition is 69.3% (active). To `O=S(=O)(c1ccccc1)c1cccs1` belongs -6.17% (inactive); to `NC(N)=Nc1nc(-c2ccccc2)c2cc(Cl)ccc2n1`, 100% (active). Next, `Cc1ccccc1NC(=O)N1CCC(c2cc(N)on2)CC1`: -11.4% (inactive). To `COc1ccc([N+](=O)[O-])cc1NCc1ccccc1Br` belongs -6.4% (inactive).

Usually inhibition stands for the drop in the measured response relative to a control, in per cent.
